The source of these data is PubChem BioAssay.

Values joined by “and” are separate entries in the source; they are usually repeats but may differ in a detail not shown here. Equal entries are not always repeated. The source holds several records for some structures; these can differ, active in one and inactive in another. Active and inactive are the calls of the source. Unless noted, how the calls were made is not given here.

Assay [1] in a line: resazurin metabolic signal in HepG2 cells – cell-based, resazurin fluorescence, 24 h, PK04 Diversity Set, profiling panel (AID 1172). Conditions: HepG2 viability, higher = more signal.
Assay [2] can be described thus: budding yeast growth changes without added modifier – OD600, strain BY4716, 24 h, basal condition, primary screen (AID 1173). The following applies: S. cerevisiae BY4716 growth, OD600, 24 h; higher = more signal, called active from +8 up or from −8 down.
Assay [3] is described as follows: viability profiling in MM1S myeloma cells – cell-based, resazurin fluorescence, basal, 24 h, PK04 Diversity Set, profiling panel (AID 1174).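 Further: MM1S multiple myeloma cell line.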 The following applies: higher = more signal, called active from +8 up or from −8 down.
The target in assay [4] is Dihydroorotate dehydrogenase (quinone), mitochondrial (Plasmodium falciparum (isolate 3D7)) (UniProt Q08210). The experiment in a line: inhibition of P. falciparum DHODH – biochemical, C-terminal His tag, absorbance 600 nm, primary screen (AID 1175).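 Further: recombinant parasite enzyme with a five histidine tag at its C terminus.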 Conditions: PfDHODH enzyme, DCIP absorbance 600 nm; higher = more signal, called active from +8 up or from −8 down.
Sequence of Dihydroorotate dehydrogenase (quinone), mitochondrial (Plasmodium falciparum (isolate 3D7)) (Q08210 whole entry, looked up): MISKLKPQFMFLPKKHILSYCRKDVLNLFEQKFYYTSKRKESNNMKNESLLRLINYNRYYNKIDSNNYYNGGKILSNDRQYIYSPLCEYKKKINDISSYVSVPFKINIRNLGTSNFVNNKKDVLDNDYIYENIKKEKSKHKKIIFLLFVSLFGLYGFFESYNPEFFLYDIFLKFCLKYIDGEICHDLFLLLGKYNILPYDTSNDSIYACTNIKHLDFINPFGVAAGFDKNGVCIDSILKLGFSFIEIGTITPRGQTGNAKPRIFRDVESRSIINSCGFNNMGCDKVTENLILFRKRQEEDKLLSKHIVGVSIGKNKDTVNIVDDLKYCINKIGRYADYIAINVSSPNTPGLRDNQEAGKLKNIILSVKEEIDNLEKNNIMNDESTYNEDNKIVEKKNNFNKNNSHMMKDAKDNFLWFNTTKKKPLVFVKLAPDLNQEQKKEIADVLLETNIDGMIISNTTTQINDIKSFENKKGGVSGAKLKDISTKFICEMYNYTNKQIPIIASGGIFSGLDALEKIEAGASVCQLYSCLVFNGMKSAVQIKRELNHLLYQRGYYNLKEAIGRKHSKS
Assay [5] is described as follows: inhibition of PAO1 biofilm formation – strain PAO1, LB-PBS medium, absorbance 600 nm, primary screen (AID 1176). Conditions: P. aeruginosa PAO1 growth/biofilm, A600, 12 h; higher = more signal.
Assay [6] can be described thus: growth modulation of vineyard yeast isolate – strain RM11-1a, OD600, basal, 24 h, primary screen (AID 1177).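 Further: cultures grown under basal conditions with no added stressor.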 Conditions: S. cerevisiae RM11-1a growth, OD600, 24 h; higher = more signal, called active from +8 up or from −8 down.
Assay [7] can be described thus: growth of efflux-deficient E. coli DRC39 – strain DRC39, OD650, 24 h, E. coli filamentation inducers, primary screen (AID 1178).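 Further: growth measured as culture turbidity by optical density at 650 nm.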 Conditions: E. coli DRC39 acrAB, higher = more signal, called active from +8 up or from −8 down.
A short description of assay [8]: growth of efflux-deficient E. coli DRC39 – strain DRC39, OD650, 48 h, E. coli filamentation inducers, primary screen (AID 1179).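 Further: screen aims at cell division blockers that make cells filament.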 Conditions: E. coli DRC39 delta-acrAB growth, higher = more signal, called active from +8 up or from −8 down.
A short description of assay [9]: viability profiling in RPMI8226 myeloma cells – cell-based, resazurin fluorescence, basal, 24 h, PK04 Diversity Set, profiling panel (AID 1180).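 Further: RPMI8826 multiple myeloma cell line at 5000 cells per well.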 Conditions: higher = more signal.
In assay [10] the target is E3 ubiquitin-protein ligase XIAP (Homo sapiens) (UniProt P98170). The experiment in a line: small molecules binding XIAP protein – biophysical, small-molecule microarray, fluorescence 635 nm, primary screen (AID 1181).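 Further: score merges 667 nm emission and signal to noise over triplicate slides.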 The following applies: higher = more signal.
Sequence of E3 ubiquitin-protein ligase XIAP (Homo sapiens) (P98170 whole entry, looked up, the tested form may be a part): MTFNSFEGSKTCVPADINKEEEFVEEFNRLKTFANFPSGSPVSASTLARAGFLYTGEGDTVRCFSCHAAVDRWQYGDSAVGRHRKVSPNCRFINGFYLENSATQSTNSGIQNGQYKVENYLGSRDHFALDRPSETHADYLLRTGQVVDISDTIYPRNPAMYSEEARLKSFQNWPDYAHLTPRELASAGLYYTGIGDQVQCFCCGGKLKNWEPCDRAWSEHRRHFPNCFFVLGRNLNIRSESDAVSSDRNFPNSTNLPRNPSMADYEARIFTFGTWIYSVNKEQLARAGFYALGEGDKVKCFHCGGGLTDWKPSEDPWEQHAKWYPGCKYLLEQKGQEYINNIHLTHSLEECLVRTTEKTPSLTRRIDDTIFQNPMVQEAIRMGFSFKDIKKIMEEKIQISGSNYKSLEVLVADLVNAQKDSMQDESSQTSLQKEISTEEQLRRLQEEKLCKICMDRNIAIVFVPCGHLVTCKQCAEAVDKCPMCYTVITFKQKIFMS
Assay [11] concerns XIP peptide (Xip251-270) binding. The experiment in a line: XIP fragment 251-270 binding compounds – biochemical, small-molecule microarray, fluorescence 635/667 nm, 0.1 µg/mL protein, primary screen (AID 1182). The following applies: fluorescent protein binding, 635 nm, higher = more signal, called active from +8 up or from −8 down.
The next assay deals with XIP peptide (Xip251-270). The experiment in a line: compounds binding XIP fragment 251-270 – biochemical, small-molecule microarray, fluorescence 635/667 nm, 0.5 µg/mL protein, primary screen (AID 1183). Conditions: fluorescence 635 nm, higher = more signal.
Assay [12] in a line: blood-stage malaria parasite viability loss – strain 3D7, DAPI fluorescence, 100 nL, primary screen (AID 1184).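 Further: parasites grown inside human red blood cells in medium with human serum.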 The following applies: P. falciparum 3D7 growth, 3 d, higher = more signal.
In assay [13] the target is Homeobox protein Hox-A13 (Mus musculus) (UniProt Q62424). As to the kind of experiment: disruptors of Hoxa13 oligonucleotide interaction – biochemical, fluorescence polarization, labeled oligonucleotide, primary screen (AID 1185). Conditions: Hoxa13:DNA binding, 15 min, higher = more signal, called active from +8 up or from −8 down.
Sequence of Homeobox protein Hox-A13 (Mus musculus) (Q62424 whole entry, looked up): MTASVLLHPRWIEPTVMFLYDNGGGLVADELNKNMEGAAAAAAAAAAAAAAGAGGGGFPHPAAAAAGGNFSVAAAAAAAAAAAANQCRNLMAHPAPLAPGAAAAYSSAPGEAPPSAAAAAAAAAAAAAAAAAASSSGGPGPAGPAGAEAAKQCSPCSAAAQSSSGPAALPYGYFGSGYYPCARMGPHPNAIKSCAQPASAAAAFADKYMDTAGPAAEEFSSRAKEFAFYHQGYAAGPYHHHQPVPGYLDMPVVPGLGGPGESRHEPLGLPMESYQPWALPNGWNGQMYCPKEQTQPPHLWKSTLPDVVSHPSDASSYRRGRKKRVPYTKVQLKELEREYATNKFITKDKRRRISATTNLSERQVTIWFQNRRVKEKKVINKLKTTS
The nature of assay [14]: blockers of DNA damage checkpoint Chk1 activation – imaging, HeLa, hydroxyurea, phospho-Chk1 antibody, percent positive cells, primary screen (AID 1186). Conditions: hydroxyurea-induced phospho-Chk1 immunofluorescence imaging, higher = more signal.
Assay [15] can be described thus: blockers of DNA damage checkpoint Chk1 activation – imaging, HeLa, hydroxyurea, phospho-Chk1 nuclear intensity, primary screen (AID 1187). Conditions: hydroxyurea-induced phospho-Chk1 immunofluorescence imaging, higher = more signal.

With `C#CCN1C(/C=C/c2ccccc2)C(=O)OC[C@H]1c1ccccc1` (stereo partly specified), the z-score in assay [1] was 0.0256 and 1.82; in [2], -5.79 (inactive) and -4.84 (inactive); in [3], 0.911 (inactive) and 0.42 (inactive); in assay [5], -0.73 (inactive); in assay [6], -2.77 (inactive) and -0.151 (inactive); in assay [7] it was 2.04 (inactive) and 0.715 (inactive). Moreover, the z-score is 0.639 (inactive) and -0.294 (inactive) in [8]; 0.681 and 1.36 in [9]; -2.32 and -1.18 in [12]; 0.468 (inactive) and -2.46 (inactive) in assay [13]; -0.322 (inactive) and 0.0385 (inactive) in assay [14]; -0.322 (inactive) and -0.239 (inactive) in [15]. Also, the composite z-score in [4] was -3.42 (inactive) and -0.43 (inactive); in assay [10], 0.0727 and -0.0871; in assay [11], -0.538 (inactive) and 0.237 (inactive); in the assay on XIP peptide (Xip251-270) it was -0.0814 and 0.83.

In the case of `COC(=O)[C@@]1(Cc2ccccc2)[C@H]2c3cc(C(=O)N(C)C)n(Cc4ccc(C)c(F)c4F)c3C[C@H]2CN1C(=O)c1ccccc1`, the z-score in assay [1] is -2.95 and -1.72; in [2] it was -0.265 (inactive) and 0.53 (inactive); in assay [3], -9.12 (active) and -3.68 (inactive); in assay [5], 3.02 (inactive) and 2.16 (inactive); in assay [6], 0.526 (inactive) and 0.401 (inactive); in assay [7], -0.347 (inactive) and -1.25 (inactive). The z-score in assay [8] was -0.834 (inactive) and -0.836 (inactive); in assay [9], -6.06 and -3.79; in [12], -1.74 and -1.65; in assay [13], -4.22 (inactive) and -3.34 (inactive); in [14], -0.387 (inactive) and 0.293 (inactive); in [15] it was -0.653 (inactive) and 0.169 (inactive). Besides, the composite z-score in [4] is -3.37 (inactive) and -0.0662 (inactive); in assay [10], 0.188 and 0.122; in assay [11], -0.103 (inactive) and -0.157 (inactive); in the assay on XIP peptide (Xip251-270) it was 0.639 and 0.462.

On to `CC(CO)N1C(=O)[C@@H]2C3C(=O)OCCC=C[C@H]3OC23C=CCN(Cc2ccccc2)C(=O)[C@@H]13` (stereo partly specified), for which the z-score was 0.278 and -0.0236 in assay [1]; 1.35 (inactive) and -1.28 (inactive) in assay [2]; 0.533 (inactive) and 0.868 (inactive) in assay [3]; -1.35 (inactive) and -0.0684 (inactive) in assay [5]; 1.57 (inactive) and -0.214 (inactive) in assay [6]; 0.748 (inactive) and 0.632 (inactive) in assay [7]. Besides, the z-score is 0.453 (inactive) and 0.309 (inactive) in assay [8]; 0.252 and 0.693 in [9]; -1.1 and -0.233 in assay [12]; -5.29 (inactive) and -4.45 (inactive) in [13]; -0.769 (inactive) and -0.0621 (inactive) in assay [14]; -0.426 (inactive) and -0.217 (inactive) in assay [15]. For the same molecule, the composite z-score in assay [4] is 0.113 (inactive) and -2.83 (inactive); in assay [10], -0.196 and 0.194; in assay [11], -0.05 (inactive) and 0.127 (inactive); in the assay on XIP peptide (Xip251-270), -0.4 and -0.181.

As to `CC(CO)N1C(=O)[C@@H]2C3C(=O)OCCC=C[C@H]3OC23C=CCN(Cn2nnc4ccccc42)C(=O)[C@@H]13` (stereo partly specified), the z-score in assay [1] is 0.576 and 0.999; in [2], 0.771 (inactive) and 0.283 (inactive); in assay [3] it was -0.415 (inactive) and -0.0046 (inactive); in [5], 0.55 (inactive) and 0.798 (inactive); in assay [6], 1.07 (inactive) and -0.995 (inactive); in assay [7], -0.125 (inactive) and 0.0633 (inactive). The z-score in [8] was -0.214 (inactive) and -0.099 (inactive); in assay [9] it was 0.0489 and -0.178; in assay [12], -0.0355 and 0.986; in assay [13], -3.43 (inactive) and -5.52 (inactive); in assay [14], 0.787 (inactive) and 0.875 (inactive); in assay [15] it was 0.336 (inactive) and 0.749 (inactive). Further, the composite z-score in assay [4] is -4.99 (inactive) and -0.478 (inactive); in [10] it was -0.0448 and -0.21; in assay [11], 0.287 (inactive) and 0.0057 (inactive); in the assay on XIP peptide (Xip251-270) it was 0.699 and 0.41.

`CCOC(=O)c1ccc(NC(=O)O[C@H]2[C@H](OC(=O)Nc3ccccc3)[C@@H](OC(=O)Nc3ccccc3)[C@@H](OC)O[C@@H]2CO)cc1`: the z-score in assay [1] was -1.97 and -1.75; in assay [2], 2.09 (inactive) and 0.61 (inactive); in assay [3], -2.14 (inactive) and -3.07 (inactive); in assay [5], 1.94 (inactive) and 1.5 (inactive); in assay [6] it was 2.51 (inactive) and 2.87 (inactive); in [7] it was 0.028 (inactive) and 0.188 (inactive). The z-score was -0.343 (inactive) and -0.714 (inactive) in assay [8]; -1.82 and -1.87 in assay [9]; -1.89 and -2.47 in assay [12]; -3.34 (inactive) and -4.61 (inactive) in assay [13]; 0.416 (inactive) and -0.71 (inactive) in assay [14]; 0.161 (inactive) and -0.827 (inactive) in assay [15]. The composite z-score is 0.146 (inactive) and 0.755 (inactive) in [4]; 0.39 and -0.146 in [10]; 1.73 (inactive) and 0.466 (inactive) in [11]; 0.928 and 0.91 in the assay on XIP peptide (Xip251-270).

Consider `C=CCN(C(=O)C(c1cccs1)N(C(=O)/C=C\C(=O)O)C(C)(C)CO)c1ccc(OC)cc1` (stereo unspecified), for which the z-score in [1] is 0.916 and 0.892; in assay [2], -2.66 (inactive) and -1.93 (inactive); in assay [3], 1.41 (inactive) and 0.788 (inactive); in assay [5], 0.659 (inactive); in assay [6], -4.37 (inactive) and -2.5 (inactive); in assay [7], 1.81 (inactive) and 1.92 (inactive). For the same molecule, the z-score was 2.23 (inactive) and 2.15 (inactive) in assay [8]; 0.402 and 0.207 in assay [9]; -0.89 and 0.294 in assay [12]; -0.168 (inactive) and -2.07 (inactive) in assay [13]; -0.951 (inactive) and -0.63 (inactive) in [14]; -1.17 (inactive) and -0.0664 (inactive) in assay [15]. For the same molecule, the composite z-score in [4] was -1.46 (inactive) and -1.61 (inactive); in assay [10] it was -0.102 and 0.214; in assay [11] it was -0.114 (inactive) and 0.302 (inactive); in the assay with XIP peptide (Xip251-270), -1.17 and -0.372.
